Assay [1] in a line: compounds binding Alexa647 anti-His antibody – biochemical, small-molecule microarray, 635 nm fluorescence, artefact control for SMM control protein annotation, primary screen (AID 1128).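 Further: score merges feature fluorescence with signal-to-noise for each printed compound spot.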 The note with it: higher = more signal.
Assay [2] relates to Human papillomavirus type 1a E7 protein (residues 1-88). In words: HPV1a E7 small-molecule binders, primary screen, biochemical, small-molecule microarray, residues 1-88, 635 nm (AID 1129). The conditions noted are these: small-molecule microarray binding, fluorescence 635 nm; higher = more signal.
The target of assay [3] is Focal adhesion kinase 1 (Homo sapiens) (UniProt Q05397). Description: PTK2 protein binding on printed compound slides – biochemical, small-molecule microarray, 635/667 nm fluorescence, BSA, DTT, primary screen (AID 1130).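 Further: composite of spot emission at 667 nm and signal to noise over triplicate slides.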 The conditions noted are these: 635 nm fluorescence, higher = more signal.
Chain of Focal adhesion kinase 1 (Homo sapiens) (Q05397 whole entry, looked up): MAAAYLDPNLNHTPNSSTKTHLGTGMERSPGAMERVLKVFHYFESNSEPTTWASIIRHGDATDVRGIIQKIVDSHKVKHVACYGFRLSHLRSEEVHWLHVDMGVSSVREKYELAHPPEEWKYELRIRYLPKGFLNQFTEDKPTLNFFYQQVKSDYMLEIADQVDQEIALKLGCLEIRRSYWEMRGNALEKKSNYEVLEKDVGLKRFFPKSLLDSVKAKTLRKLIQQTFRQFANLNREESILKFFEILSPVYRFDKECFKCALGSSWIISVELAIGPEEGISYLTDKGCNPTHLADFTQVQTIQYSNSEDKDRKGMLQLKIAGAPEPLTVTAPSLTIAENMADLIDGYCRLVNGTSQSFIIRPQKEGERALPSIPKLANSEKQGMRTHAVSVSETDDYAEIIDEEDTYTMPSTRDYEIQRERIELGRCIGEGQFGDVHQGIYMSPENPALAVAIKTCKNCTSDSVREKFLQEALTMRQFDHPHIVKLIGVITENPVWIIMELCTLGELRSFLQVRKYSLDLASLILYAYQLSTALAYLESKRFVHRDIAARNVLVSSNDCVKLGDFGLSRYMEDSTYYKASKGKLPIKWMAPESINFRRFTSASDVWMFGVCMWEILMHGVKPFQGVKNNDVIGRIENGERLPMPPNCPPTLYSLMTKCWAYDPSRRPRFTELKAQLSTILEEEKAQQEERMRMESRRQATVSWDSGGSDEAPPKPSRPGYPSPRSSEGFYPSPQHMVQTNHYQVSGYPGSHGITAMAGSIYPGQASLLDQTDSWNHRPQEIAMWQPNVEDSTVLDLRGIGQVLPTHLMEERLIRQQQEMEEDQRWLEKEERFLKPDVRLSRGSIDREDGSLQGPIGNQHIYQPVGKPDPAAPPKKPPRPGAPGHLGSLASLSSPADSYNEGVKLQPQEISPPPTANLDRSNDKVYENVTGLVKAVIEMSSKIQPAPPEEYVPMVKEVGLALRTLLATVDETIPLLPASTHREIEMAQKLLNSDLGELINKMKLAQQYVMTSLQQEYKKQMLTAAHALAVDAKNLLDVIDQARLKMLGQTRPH
In assay [4] the test system is Fibrinogen (Alexa647-labelled). Description: Alexa647-fibrinogen binding to printed small molecules – biochemical, small-molecule microarray, 635/667 nm fluorescence, artefact control for SMM control-protein annotation, profiling panel (AID 1131).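 Further: z-score merges 667 nm fluorescence with per-spot signal-to-noise over triplicate slides.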 The note with it: fibrinogen-A647 binding fluorescence, higher = more signal.
For assay [5], the target named is Follistatin (Homo sapiens) (UniProt P19883). Description: FST protein binding to printed compounds – biochemical, small-molecule microarray, 635/667 nm fluorescence, primary screen (AID 1132). The note with it: 635 nm fluorescence, higher = more signal.
Chain of Follistatin (Homo sapiens) (P19883 whole entry, looked up): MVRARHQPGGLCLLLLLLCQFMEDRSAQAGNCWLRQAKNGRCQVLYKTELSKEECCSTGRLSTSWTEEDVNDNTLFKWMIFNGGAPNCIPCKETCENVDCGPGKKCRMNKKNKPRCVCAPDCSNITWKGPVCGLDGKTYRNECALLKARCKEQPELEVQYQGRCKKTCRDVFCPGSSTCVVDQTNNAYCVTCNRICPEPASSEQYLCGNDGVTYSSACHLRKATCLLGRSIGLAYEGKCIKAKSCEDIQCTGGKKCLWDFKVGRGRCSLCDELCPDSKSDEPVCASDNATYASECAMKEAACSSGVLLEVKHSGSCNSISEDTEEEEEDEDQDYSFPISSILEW
Assay [6] addresses Fibroblast growth factor 2 (Homo sapiens) (UniProt P09038). In words: basic fibroblast growth factor binding to printed compounds – biochemical, small-molecule microarray, 635/667 nm fluorescence, primary screen (AID 1133). The conditions noted are these: FGF2, fluorescence 635/667, higher = more signal.
Assay [7] is described as follows: JC-1 mitochondrial potential readout, lung cancer cells – cell-based, A549, JC-1 fluorescence, basal, 24 h, 100 nL, profiling panel (AID 1138).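 Further: A549 lung adenocarcinoma cells under basal conditions with no added stimulus; test concentration not given here.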 The conditions noted are these: higher = more signal.
Assay [8] has as its system Lefty1. Description: Lefty1 protein binding to printed compounds – biochemical, small-molecule microarray, 635/667 nm fluorescence, primary screen (AID 1139). The conditions noted are these: fluorescence 635/667, higher = more signal.
In assay [9] the test system is wheat germ agglutinin (Triticum aestivum), Alexa647-labelled. In words: Alexa647-WGA lectin binding to printed small molecules – biochemical, small-molecule microarray, 635/667 nm fluorescence, artefact control for SMM control-protein annotation, profiling panel (AID 1140).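 Further: score merges 667 nm feature emission with signal to noise over triplicate slides.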 The conditions noted are these: WGA-A647 binding, 635 nm fluorescence, higher = more signal.
The target of assay [10] is Luciferin 4-monooxygenase (Photinus pyralis) (UniProt P08659). Description: inhibition of purified Photinus pyralis luciferase – biochemical, luminescence, purified enzyme, 2006 set, primary screen (AID 1141).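 Further: cell-free assay with purified firefly luciferase at 100 ng per well in PBS; test concentration not given here.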 The conditions noted are these: purified firefly luciferase, SteadyGlo luminescence, 30 min; higher = more signal, called active from +8 up or from −8 down.
Chain of Luciferin 4-monooxygenase (Photinus pyralis) (P08659 whole entry, looked up): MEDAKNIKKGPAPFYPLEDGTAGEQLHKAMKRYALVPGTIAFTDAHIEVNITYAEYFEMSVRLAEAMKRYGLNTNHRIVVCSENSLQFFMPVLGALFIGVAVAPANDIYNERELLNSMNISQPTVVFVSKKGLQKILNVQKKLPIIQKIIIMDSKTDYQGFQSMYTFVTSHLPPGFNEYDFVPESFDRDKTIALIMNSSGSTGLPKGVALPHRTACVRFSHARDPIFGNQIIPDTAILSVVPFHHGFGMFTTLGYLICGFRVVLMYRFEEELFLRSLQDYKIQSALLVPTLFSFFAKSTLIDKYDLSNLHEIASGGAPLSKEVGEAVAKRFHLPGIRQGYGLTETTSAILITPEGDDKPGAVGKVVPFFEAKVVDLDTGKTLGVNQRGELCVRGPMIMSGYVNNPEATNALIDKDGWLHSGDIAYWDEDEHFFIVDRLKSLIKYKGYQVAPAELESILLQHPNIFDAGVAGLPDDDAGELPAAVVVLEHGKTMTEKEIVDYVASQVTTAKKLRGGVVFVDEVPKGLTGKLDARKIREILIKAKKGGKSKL
Assay [11] has as its system Wnt5a (protein binding on small-molecule microarray). Description: small molecules binding Wnt5a protein – biophysical, small-molecule microarray, 635/667 nm fluorescence, primary screen (AID 1142).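 Further: fluorescence read at 667 nm with signal to noise per printed feature.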 The note with it: 635 nm fluorescence, higher = more signal.
Assay [12] in a line: ATP-based viability of Huh7 replicon cells – cell-based, CellTiter-Glo luminescence, basal, 48 h, cytotoxicity control for HCV replication inhibitor project, primary screen (AID 1143).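 Further: Huh7 hepatoma cells carrying a hepatitis C replication reporter with no stimulus; test concentration not given here.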 The conditions noted are these: higher = more signal, called active from +8 up or from −8 down. A general note: A replicon is a self-replicating genome or part of one, used to study replication in cells.

A short description of assay [13]: Pseudomonas biofilm growth suppression – PAO1 strain, BacTiter-Glo luminescence, LB-PBS, primary screen (AID 1144). The conditions noted are these: P. aeruginosa PAO1 biofilm, 12 h, higher = more signal.
A short description of assay [14]: basal CRE-LacZ reporter activity in PC12 – cell-based, unstimulated, primary screen (AID 1145). The note with it: no forskolin, luminescence, 4.5 h, higher = more signal, called active from +8 up or from −8 down.
Assay [15] can be described thus: forskolin-driven CRE-LacZ activity in PC12 – cell-based, CRE-LacZ reporter, forskolin-stimulated, primary screen (AID 1146).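 Further: PC12 cells with 6xCRE LacZ reporter stimulated by forskolin 10 µM; beta-galactosidase reporter signal reflecting CREB driven transcription.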 The conditions noted are these: luminescence, 4.5 h, higher = more signal, called active from +8 up or from −8 down.
Assay [16] has as its target Streptavidin (Streptomyces avidinii) (UniProt P22629). Description: compounds binding control protein streptavidin – biophysical, small-molecule microarray, 635/667 nm fluorescence, artefact control for SMM compound annotation, primary screen (AID 1147).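 Further: signal reflects streptavidin binding to arrayed compounds as a control protein.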 The note with it: higher = more signal.
Assay [17] is described as follows: probe aInhba binding on compound microarray – biochemical, small-molecule microarray, 635/667 nm fluorescence, primary screen (AID 1148).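 Further: score merges 667nm spot fluorescence with signal-to-noise for antibody binding to printed compounds.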 The note with it: higher = more signal.
Assay [18] concerns the target Torsin-1A (Homo sapiens) (UniProt O14656). In words: TOR1A wild-type binding on microarray – cell lysate, small-molecule microarray, lysate, 635/667 nm, primary screen (AID 1149). The note with it: COS7 hTOR1A-WT lysate, 635 nm fluorescence, higher = more signal.
Assay [19] shares this target. Description: torsin A mutant lysate binding on microarrays – cell lysate, small-molecule microarray, COS7 lysate, 635/667 nm fluorescence, primary screen (AID 1150).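 Further: score pools 667 nm emission and signal to noise measuring lysate protein binding.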 The note with it: COS7 hTOR1A mutant lysate, 635 nm fluorescence, higher = more signal.
The test system of assay [20] is Sonic hedgehog protein (Shh). In words: Sonic hedgehog microarray binding compounds – biochemical, small-molecule microarray, 635/667 nm fluorescence, primary screen (AID 1151).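 Further: Shh protein binding to compounds spotted on small-molecule microarray slides; score combines spot fluorescence intensity with signal-to-noise across triplicate slides.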 The note with it: 635 nm fluorescence, higher = more signal.

The source made the active and inactive calls. Unless noted, how the calls were made is not given here.

Chain of Torsin-1A (Homo sapiens) (O14656 whole entry, looked up): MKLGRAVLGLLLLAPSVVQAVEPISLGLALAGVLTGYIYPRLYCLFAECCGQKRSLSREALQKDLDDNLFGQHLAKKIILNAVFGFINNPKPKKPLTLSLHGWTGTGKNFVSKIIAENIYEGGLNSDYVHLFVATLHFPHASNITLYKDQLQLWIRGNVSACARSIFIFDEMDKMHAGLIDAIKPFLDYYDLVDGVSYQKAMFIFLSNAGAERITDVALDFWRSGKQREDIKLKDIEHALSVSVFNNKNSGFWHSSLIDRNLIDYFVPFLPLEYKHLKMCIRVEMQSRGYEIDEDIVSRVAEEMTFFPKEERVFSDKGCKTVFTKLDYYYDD
Chain of Streptavidin (Streptomyces avidinii) (P22629 whole entry, looked up): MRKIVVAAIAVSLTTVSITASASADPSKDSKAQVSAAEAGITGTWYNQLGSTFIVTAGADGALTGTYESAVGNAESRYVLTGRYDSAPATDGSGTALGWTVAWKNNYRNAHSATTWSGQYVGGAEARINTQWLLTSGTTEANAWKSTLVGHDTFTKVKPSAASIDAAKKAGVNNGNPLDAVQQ
Chain of Fibroblast growth factor 2 (Homo sapiens) (P09038 whole entry, looked up): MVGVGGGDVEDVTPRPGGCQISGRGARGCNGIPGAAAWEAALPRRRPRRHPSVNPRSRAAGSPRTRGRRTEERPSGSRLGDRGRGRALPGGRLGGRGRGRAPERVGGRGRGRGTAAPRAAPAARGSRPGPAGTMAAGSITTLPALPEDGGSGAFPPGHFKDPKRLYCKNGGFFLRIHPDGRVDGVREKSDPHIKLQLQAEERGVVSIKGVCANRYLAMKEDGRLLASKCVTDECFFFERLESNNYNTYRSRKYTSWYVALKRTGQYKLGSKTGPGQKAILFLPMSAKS

On to `CC(C)CON=C1C[C@@H](O)[C@@H](O)[C@@H]2[C@@H]3C(=O)N(C4CCCCC4)C(=O)[C@@H]3CC[C@@H]12`, for which the composite z-score is 0.889 in [1]; -0.586 in assay [2]; 0.955 in assay [3]; 0.476 in [4]; 0.0116 in [5]; -0.309 in assay [6]. Also, the composite z-score was 0.225 in [8]; 0.556 in assay [9]; -0.146 in assay [11]; 0.115 in assay [16]; -0.128 in [17]; -0.792 in [18]. Moreover, the composite z-score in assay [19] was -0.0797; in [20] it was -0.318. Moreover, the z-score in assay [7] is -0.572; in [10], 0.0051 (inactive); in assay [12], -0.82 (inactive); in assay [13], -0.342 (inactive); in assay [14], 0.156 (inactive); in assay [15] it was 0.147 (inactive).
As to `C[C@@H]1NC(=O)[C@@H](C)COC(=O)[C@H](C)NC(=O)[C@@H](C)COC1=O`, the composite z-score was 1.08 in assay [1]; 0.922 in assay [2]; 0.0556 in assay [3]; -0.0769 in assay [4]; 0.172 in assay [5]; 1.21 in assay [6]. Besides, the composite z-score is 0.389 in assay [8]; -0.137 in [9]; 0.192 in assay [11]; -0.335 in [16]; -0.0791 in [17]; 0.179 in assay [18]. The composite z-score in [19] was -0.231; in assay [20], 0.234. In addition, the z-score was -0.323 in [7]; 0.254 (inactive) in assay [10]; -3.21 (inactive) in assay [12]; -0.906 (inactive) in assay [13]; 0.427 (inactive) in [14]; -0.105 (inactive) in [15].
Consider `Cc1cc2c(nc1C)CCCCN2CC(C)ON=C[C@@H](C)[C@H](OCc1ccccc1)C(C)C` (stereo not given in full), for which the composite z-score in assay [1] was 1.92; in assay [2] it was -0.598; in assay [3] it was -0.69; in assay [4], -2.1; in [5] it was -1.88; in assay [6], -1.78. For the same compound, the composite z-score in assay [8] was -0.913; in assay [9], -0.765; in assay [11], -0.918; in assay [16], -1.88; in assay [17] it was -0.26; in assay [18], -3.92. The composite z-score is -1.34 in [19] and -0.436 in [20]. Further, the z-score was -1.26 in assay [7]; -0.29 (inactive) in [10]; -4.86 (inactive) in assay [12]; 0.207 (inactive) in [13]; 2.44 (inactive) in assay [14]; 0.676 (inactive) in [15].
Regarding `COc1cccc([C@H]2Oc3ccc(OC)cc3C(=NOC[C@@H](O)COCc3ccco3)[C@@H]2O)c1`, the composite z-score in [1] was 0.232; in assay [2], -1.3; in [3], 0.3; in assay [4], -2.19; in assay [5], -0.707; in assay [6], -0.51. The composite z-score in assay [8] is -0.488; in assay [9], -0.418; in assay [11], -0.217; in assay [16], -0.903; in [17], -0.205; in assay [18] it was -1.7. The composite z-score was -1.38 in [19] and -0.0734 in [20]. For the same compound, the z-score in [7] is -0.843; in assay [10] it was -2.4 (inactive); in assay [12], -0.564 (inactive); in assay [13], 0.357 (inactive); in assay [14], 4.9 (inactive); in assay [15], 0.493 (inactive).
On to `CON=C(C)CCC(=O)OC[C@H]1O[C@H](c2ccccc2)C=C[C@@H]1Oc1ccc(OC)cc1`, for which the composite z-score in assay [1] was 1.25; in assay [2] it was -0.623; in assay [3], -0.0144; in assay [4], -0.45; in assay [5], 0.252; in assay [6], 0.48. The composite z-score in assay [8] is 0.415; in assay [9] it was -0.551; in [11], 0.564; in [16], 0.0584; in assay [17] it was -0.0963; in assay [18], 0.0952. For the same compound, the composite z-score in assay [19] was -0.013; in [20], 0.556. The z-score is 0.472 in assay [7]; 0.236 (inactive) in assay [10]; -0.539 (inactive) in [12]; -0.38 (inactive) in [13]; 1.88 (inactive) in [14]; -0.0322 (inactive) in assay [15].
